Reference: PubChem BioAssay AID651718 (The Scripps Research Institute Molecular Screening Center, 2012)
The whole screen tested about 360,000 compounds, of which about 2,700 (0.75%) were called active. No stated cut-off is given here; in the data, active means inhibition above about 4.5%; inactive means the rest. Many of the other results were omitted from the sample, so actives are more common in it than they were.

System: Methionine sulfoxide reductase A (Bos taurus)
Test: bovine MsrA enzyme inhibitors, primary screen, biochemical, absorbance, HTS (AID 651718);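 further: 0% = vehicle wells with enzyme and 100% = reference inhibitor wells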
Conditions: purified bovine MsrA, absorbance read-out; at 15.5 µM; stronger effect = higher value

SMILES	inhibition
COC(=O)N1Cc2ccnnc2CC1c1ccccc1Br (configuration not stated)	-0.9% (inactive)
COc1cccc(CNC(=O)[C@H]2CCCN2C(=O)[C@H]2CCCN2C(=O)c2ccc(F)cc2)c1	-0.32% (inactive)
COc1ccc(-c2ccc(Nc3ccc(S(=O)(=O)N4CCCC4)cc3)nn2)cc1OC	5.88% (active)
CCN(CC)c1ccc(/C=N/NC(=O)CNC(=O)c2cccs2)cc1	4.8% (active)
COc1ccc(/C=N/Nc2cc(N3CCOCC3)nc(C)n2)c(OC)c1	5.8% (active)
Cc1ccc(S(=O)(=O)N(C)c2ccc(OCC(=O)OCC(=O)N(CC#N)c3ccccc3)cc2)cc1	0.73% (inactive)
Cc1noc(C)c1COc1ccc2ccc(=O)oc2c1	1.22% (inactive)
CC(=O)Nc1ccc(S(=O)(=O)N(C)c2ccc(OCC(=O)OCC(=O)N3CCCCC3)cc2)cc1	-0.39% (inactive)
C=CCOc1ccc(C2/C(=C(\O)c3c(C)[nH]c(C(=O)OC)c3C)C(=O)C(=O)N2CCN(C)C)cc1 (configuration not stated)	1.79% (inactive)
Cc1cc(C)nc(NC2=NCC(=O)N2c2ccc(Cl)cc2)n1	3.92% (inactive)
CC(Nc1ccc([N+](=O)[O-])cc1[N+](=O)[O-])c1ccccc1 (configuration not stated)	35.6% (active)
O=C(NN=Cc1ccco1)C(=O)Nc1ccc(Cl)c([N+](=O)[O-])c1	-0.74% (inactive)
O=C(NC(Cc1c[nH]c2ccccc12)C(=O)N/N=C/c1ccc(Br)cc1)c1cccs1 (configuration not stated)	1.85% (inactive)
CNC[C@H](CC1CCCCC1)NC[C@H](NCCC1CCCC1)[C@H](C)O	0.32% (inactive)
Cc1ccc(C)c(CN2CCC(CNC(=O)C3CCCN(c4ncnc5c4nc4n5CCCCC4)C3)CC2)c1 (configuration not stated)	1.23% (inactive)
O=C(NC(Cc1ccccc1)C(=O)O)/C(=C\c1ccccc1)NC(=O)c1ccco1 (configuration not stated)	-0.85% (inactive)
COc1ccc(/C=N/N(C)C2=NS(=O)(=O)c3ccccc32)cc1OC	1.42% (inactive)
COc1ccc(CN2CCNC(=O)C2CC(=O)N(C)Cc2ccccn2)cc1OC (configuration not stated)	-0.62% (inactive)
CN1CCN(CCC(=O)N/N=C/C=C2\N(C)c3ccccc3C2(C)C)CC1	4.78% (active)

SMILES	inhibition
CN(Cc1ccccc1)C(=O)c1ccc(NC2=NC3CS(=O)(=O)CC3S2)cc1 (configuration not stated)	1.72% (inactive)
CC(=O)c1ccc(N2CCN(C(=O)c3ccc4nc[nH]c4c3)CC2)cc1	4.75% (active)
COC(=O)Cn1cnc2scc(-c3ccc(C)c(C)c3)c2c1=O	4.6% (active)
Cc1cc(Cl)ccc1OCc1nc(-c2ccncc2)no1	0.44% (inactive)
C[C@H]1CN([C@@H](C)CO)C(=O)CCCn2nncc2CO[C@@H]1CN(C)C(=O)Nc1ccc(N2CCN(C)CC2)cc1	-0.42% (inactive)
CCCCOCC1CN(CCCC)S(=O)(=O)c2c(Oc3ccc(F)cc3)cccc2O1 (configuration not stated)	0.09% (inactive)
Cc1ccc(C(=O)N/C(=C/C=C/c2ccccc2)C(=O)NCc2ccco2)cc1	3.44% (inactive)
CC(/C=N/NC(=O)c1cc(-c2ccc3ccccc3c2)n[nH]1)=C\c1ccco1	2.77% (inactive)
O=C(CNC(=O)c1cccnc1)N/N=C/c1cc(Br)c(O)c(Br)c1	8.83% (active)
COc1ccc(/C=C/C(=O)NC(=S)N2CCCC(C(N)=O)C2)cc1 (configuration not stated)	5.75% (active)
CN1CCNC(=O)C1CC(=O)NCCC1=CCCCC1 (configuration not stated)	2.03% (inactive)
COC(=O)C1=C(C)N(Cc2cccc(C(F)(F)F)c2)C(=NCc2ccccc2)NC1c1ccc(Cl)cc1 (configuration not stated)	-1.08% (inactive)
O=C(CCC(=O)N/N=C/c1ccc(Br)o1)N/N=C/c1ccc(Br)o1	1% (inactive)
Cc1ccc(Nc2cc(C)nc3c(C)ccc([N+](=O)[O-])c23)cc1	-0.67% (inactive)
CC(C)c1ccc(/C=C2\NC(=O)NC2=O)cc1	1.9% (inactive)
CC(C)OCCCNC(=S)N1CCC(C(=O)c2ccc3c(c2)OCCO3)CC1	-0.4% (inactive)
Cc1ccc(C(=O)Nc2c(C#N)c(C)c(C)n2Cc2ccccc2)cc1	-0.41% (inactive)
COc1ccccc1CC1(C)C(=O)Nc2ccc(OC(F)(F)F)cc21 (configuration not stated)	-0.13% (inactive)
CCOC(=O)N1CCN(C(=O)C[C@H]2C[C@@]3(C(=O)OC)C(=C[C@H](C4CCCC4)O[C@@H]3C)N(Cc3ccccc3)C2=O)CC1	-0.08% (inactive)

SMILES	inhibition
O=C(Cc1c[nH]c2ccccc12)N/N=C/c1cccc(F)c1	0.41% (inactive)
COc1ccc(/C=C(/NC(=O)c2ccccc2)C(=O)Nc2cccc(C(=O)O)c2)cc1	1.96% (inactive)
CC(C)[C@@H](C)/C=C/[C@@H](C)[C@H]1CC[C@@H]2[C@]1(C)CCC1[C@]23C=C[C@]2(C[C@@H](O)CC[C@]12C)N(c1ccc([N+](=O)[O-])cn1)O3 (some centres not stated)	-1.75% (inactive)
COCCN(CCOC)S(=O)(=O)NC[C@H]1O[C@@H](n2cnc3c(N)ncnc32)[C@H](O)[C@@H]1O	-0.9% (inactive)
O=C(N/C(=C\c1ccc([N+](=O)[O-])cc1)C(=O)N1CCOCC1)c1cccc(Br)c1	2.94% (inactive)
CC(=O)N1C[C@@H](CO)[C@@H](N(C)C(=O)C(C)(C)C)C[C@H]1c1ccccc1Br	0.66% (inactive)
CC(=O)Nc1cccc(OCC(=O)/C=C2\N(C)c3ccccc3C2(C)C)c1	3.18% (inactive)
CCOC(OCC)c1ccc(/C=C\c2nccc(N)n2)cc1	4.82% (active)
CCC(=O)Nc1c(S(=O)(=O)c2ccccc2)c2nc3ccccc3nc2n1Cc1ccccc1	2.69% (inactive)
COc1ccc(CN2CCCC(C(=O)N3CCCCC3)C2)cc1 (configuration not stated)	-0.76% (inactive)
COc1ccc(/C=N\NC(=O)c2sc(N)nc2C)cc1OC	7.88% (active)
N=C1c2ccccc2-c2ccccc21	0.22% (inactive)
N#Cc1ccc(S(=O)(=O)NCC(=O)OCC(=O)NCCc2ccccc2)cc1	0.77% (inactive)
CCN1C(=O)N[C@@H](CCc2ccccc2)C(C(=O)OC)=C1C	0.27% (inactive)
O=C(Cc1ccc([N+](=O)[O-])cc1)N/N=C/c1ccco1	1.04% (inactive)
CC1(C)OC(=O)C2=C(CC(CCc3ccccc3)OC2c2ccc(Cl)cc2)O1 (configuration not stated)	0.43% (inactive)
CCCCC1S/C(=N/N=C/c2cccs2)NC1=O (configuration not stated)	0.75% (inactive)
Cn1c(=O)c2c(SCC(=O)N3CCOCC3)nc(C3CC3)nc2n(C)c1=O	-0.05% (inactive)
COc1ccc(/C=C2/CCCc3ccccc3C2=O)cc1	0.69% (inactive)
